High-throughput results as filed in PubChem BioAssay.
DT40 TDP1 no CPT – qHTS for Inhibitors of human tyrosyl-DNA phosphodiesterase 1 (TDP1): qHTS in cells in absence of CPT; DT40 Tdp1-/- hTDP1 cells, no CPT, ATP luminescence, 48 h; 420,000 tested, 15% active; Potency, µM (doses to about 46.2 µM), for inactives: top-dose activity change, negative = growth inhibition, most hits filed as inhibitors; note: potency is the fitted concentration of half-maximal effect; nearly all actives have a fitted effect of over 55% in size
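Camptothecin absent (DMSO only). Human TDP1-complemented DT40 knockout cells, 400 cells/well, 37 °C for minimum 48 hr; ATP measured via CellTiter-Glo, 30 min dark incubation, luminescence.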
IL1B secr inh – inflammasome signaling inhibition, IL-1 beta readout. AID 743279. THP-1 LPS/ATP IL-1B secretion, AlphaLISA, 16 h; hits give low values. activity change, % at 57.5 µM. 360,000 tested, 4.7% active; in the data active = activity change below about -50%; inconclusive = mostly about -30% to -49%
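THP-1 cells pretreated 1 hr with compounds (up to 57.5 uM final), then stimulated with LPS (250 ng/mL final) plus ATP (1.25 mM final); secreted IL-1B measured by AlphaLISA after 16 hr, decreased signal indicating inhibition.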
TDP1 cell CPT – growth inhibition of DT40 Tdp1-/-;hTDP1 cells with camptothecin (screen for TDP1 inhibitors) | chicken DT40 Tdp1-/-;hTDP1 cells + 20 nM CPT, ATP luminescence, 48 h | Potency, µM (top dose mostly 46.2 µM), without a hit: at the highest dose activity change, negative = growth inhibition, most hits filed as inhibitors | 420,000 tested, 12% active; note: potency is the fitted concentration of half-maximal effect; nearly all actives have a fitted effect of over 55% in size
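Cell growth measured by CellTiter-Glo luminescence after a minimum 48 h, 37 C compound exposure with 20 nM CPT in Tdp1-knockout DT40 cells stably expressing hTDP1, seeded 400/well; qHTS titration format.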
ELG1 repair inh – ELG1-dependent DNA repair inhibition | Potency, µM (titrated, usually from 46.1 µM), for the others: at the top dose activity change, negative = inhibition, hits mostly inhibitors | AID 504467 | 330,000 tested, 2.3% active | HEK293T ELG1-luciferase reporter, luminescence, 16 h; DNA damage induced by 5-fluorouridine; note: potency is the fitted concentration of half-maximal effect; nearly all actives have a fitted effect of over 55% in size
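Luminescence from the luciferase reporter, measured 30 min after ONE-Glo reagent at room temperature, was the read-out. Beforehand, 2,000 cells per well were exposed for 16 hr at 37 °C to 5-fluorouridine together with compound or vehicle.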
Gal4-VP16 FLuc – Gal4-VP16 reporter inhibition counter-screen; Drosophila S2 Gal4-VP16 UAS-luciferase, luminescence, 20 h; Potency, µM (doses to about 53.6 µM), inactives show at the highest dose activity, negative = inhibition, actives largely listed as inhibitors; 310,000 tested, 3.5% active;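 note: Gal4-VP16 expression switched on by copper sulfate through the metallothionein promoter; potency is the fitted concentration of half-maximal effect; nearly all actives have a fitted effect of over 50% in size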
RORgamma inh – ROR gamma (mouse) transcription inhibition | Potency, µM (highest dose often 53.6 µM), for inactives: at the highest dose activity change, negative = inhibition, most hits filed as inhibitors | P51450 | AID 2551 | Drosophila S2 Gal4-RORgamma UAS-luciferase reporter, 20 h | 310,000 tested, 5.4% active; note: potency is the fitted concentration of half-maximal effect; nearly all actives have a fitted effect of over 60% in size
Target sequence (P51450 whole entry, looked up, the tested form may be a part): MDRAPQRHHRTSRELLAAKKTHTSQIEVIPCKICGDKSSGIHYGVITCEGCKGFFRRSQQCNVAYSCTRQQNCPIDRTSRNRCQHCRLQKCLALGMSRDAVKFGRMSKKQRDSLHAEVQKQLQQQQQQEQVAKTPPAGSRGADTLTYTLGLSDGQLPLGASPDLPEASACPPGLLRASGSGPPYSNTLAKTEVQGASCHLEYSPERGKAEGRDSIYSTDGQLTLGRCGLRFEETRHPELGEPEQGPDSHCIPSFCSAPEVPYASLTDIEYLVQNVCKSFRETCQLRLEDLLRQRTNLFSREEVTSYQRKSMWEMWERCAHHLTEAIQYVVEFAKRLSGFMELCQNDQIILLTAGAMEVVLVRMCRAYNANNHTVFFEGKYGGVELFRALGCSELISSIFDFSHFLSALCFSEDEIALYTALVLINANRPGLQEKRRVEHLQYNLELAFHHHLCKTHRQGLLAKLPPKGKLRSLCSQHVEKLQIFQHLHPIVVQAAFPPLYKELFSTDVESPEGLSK
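Drosophila Schneider cells stably carrying a metallothionein-driven Gal4 DBD–ROR gamma fusion and a UAS-Photinus luciferase reporter were exposed to compound for 1 hr, then induced with copper sulfate (700 uM final) for 20 hr at ambient temperature before luminescence reading.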
Starred values were filed as active, the others as inactive; ? = inconclusive; / = no result given; [ ] = dose if it differs, or a comment. Rows were chosen to be rich in hits. Some 21% of all compounds tested hit in one or more screens of this group. Unless noted, calls come from the whole dose curve; as a rule, active = well fitted curve in the direction sought with a large enough effect; inconclusive = small, poorly fitted or top-dose-only effect, or another doubt; inactive = no such curve, though single readings can be large; an effect the other way counts as inactive or inconclusive. % is set by controls: 0 for no effect and ±100 for the full control effect.

SMILES | DT40 TDP1 no CPT | IL1B secr inh | TDP1 cell CPT | ELG1 repair inh | Gal4-VP16 FLuc | RORgamma inh
CSc1nn(Cc2ccccc2C)c(NC(C)=O)c1S(=O)(=O)c1ccc(C)cc1 | 15µM* | / | ? | / | / | /
COc1ccc(Cl)cc1NS(=O)(=O)c1cccc(C(=O)NC2CCN(Cc3ccccc3)CC2)c1 | ? | -57* | ? | / | / | /
COc1ccccc1NC(=O)COC(=O)Cc1c[nH]c2ccccc12 | 3% | 29 | -26% | 2% | 7% | 19%
Cc1ccc(-c2nnc3ccc(SCC(=O)N4CCc5ccccc54)nn23)cc1 | -9% | 27 | -18% | 1% | 7% | 3%
CC(C)Oc1cc(F)ccc1-c1cc(C(=O)Nc2ccccc2)[nH]n1 | 23µM* | -3 | ? | / | / | /
CCOC(=O)c1cnc(COc2ccc(OC)cc2)[nH]c1=O | -1% | 1 | 5% | 0% | 1% | 9%
CC[C@H](C)[C@H](NC(=O)[C@H](C)NC(=O)CNC(=O)[C@H](CCCN=C(N)N)NC(=O)[C@H](C)NC(=O)[C@H](CC(C)C)NC(=O)[C@H](CCC(=O)O)NC(=O)[C@H](CC(C)C)NC(=O)[C@H](C)NC(=O)[C@@H](N)CCC(=O)O)C(=O)N[C@@H](Cc1ccccc1)C(=O)N[C@@H](CCC(N)=O)C(=O)N[C@@H](C)C(=O)O | / | / | / | / | 4% | 9%
Cc1ccc(C)c(Sc2ccc(NC(=O)CCl)cc2)c1 | 18µM* | -88* | 16µM* | -14% | ? | -14%[10 µM]
N#Cc1c(N)nc(SCC(=O)C23CC4CC(CC(C4)C2)C3)c(C#N)c1-c1ccc(Cl)cc1 | ? | 22 | ? | ? | 5% | 0%
Cc1cc(C)cc(N(CCC#N)C(=O)COC(=O)Cn2[nH]c(=O)c3ccccc3c2=O)c1 | -5% | 24 | -3% | 8% | / | /
Cc1ccnc2c(Cl)cccc12 | 1% | / | ? | / | / | /
C[C@@H](C1[C@@H](O)CC2C3C=CC4C[C@@H](O)CC[C@]4(C)[C@H]3CC[C@@]21C)[C@@H]1CCCCN1 (stereo partly specified) | 1.2µM* | / | 1.6µM* | / | 2% | 8%
CC(C)c1ccc(N2C(=O)CC(Sc3ncn[nH]3)C2=O)cc1 (stereo unspecified) | 4.6µM* | -23 | 4.6µM* | -6% | ? | ?
O=C(NCc1ccco1)C12CC3CC(CC(C3)C1)C2 | -28% | 35 | 6% | -4% | -8% | 9%
S=C(NCC1CCCO1)NC12CC3CC(CC(C3)C1)C2 (stereo unspecified) | -4% | 45 | 9% | -19% | 5µM* | 0.63µM*
O=[N+]([O-])c1cc(S(=O)(=O)Nc2ccccc2)ccc1N1CCN(c2ccc(O)cc2)CC1 | ? | -4 | ? | 0% | ? | ?
NC(=O)CSc1nnnn1-c1cccc(O)c1 | -13% | / | -4% | / | / | /
CN=c1scc(-c2ccc(Br)cc2)n1C | -28% | -10 | -11% | -2% | ? | 28%
CCN(c1nc(N)c(C(=O)N=C(N)N)nc1Cl)C(C)C | 7.3µM* | -3 | 21µM* | / | / | /
CCOC(=O)N1CCN(C(=O)c2ccc3c(c2)N(CC)CCS3)CC1 | ? | -6 | ? | -14% | 15% | -11%
c1ccc2[nH]c3cc4ncnc4cc3nc2c1 | 18µM* | -57* | ? | ? | -15% | ?
O=C(CCc1nc(-c2ccccc2Cl)no1)NC1CCCCC1 | 21µM* | 9 | ? | -1% | 3% | 11%
C[C@H]1NC(=O)[C@@]2(C)[C@H](c3ccccc3)[C@H]3COc4ccccc4[C@@H]3N2C1=O | ? | 0 | ? | -1% | / | /
CCN1C[C@@H]2[C@@H]3C(=O)N(C)C(=O)[C@@H]3[C@](Cc3ccccc3)(C1=O)N2C(=O)c1ccc(F)cc1 | 5% | 23 | 2% | / | / | /
Cc1cc(C)cc(NC(=O)c2ccc3c(c2)nnn3C2CCCC2)c1 | 1.5µM* | / | 1.3µM* | / | / | /
SMILES | DT40 TDP1 no CPT | IL1B secr inh | TDP1 cell CPT | ELG1 repair inh | Gal4-VP16 FLuc | RORgamma inh
COc1ccc(C[C@](C)(N)C(=O)O)cc1OC | 2.3µM* | 3 | -25% | 9% | / | /
O=C(O)/C=C/c1nc(-c2ccccc2)n2ccccc12 | 0% | 11 | -8% | ? | -10% | ?
O=C(Cc1ccccc1)NCc1cccnc1 | -19% | 5 | 5% | -6% | 15%[10 µM] | 32%
COc1ccc(/C=C2\CCCC(C(=O)C(F)(F)F)=C2O)cc1OC | / | / | / | ? | -6% | -1%
CC(=O)/C(=N/Nc1ccccc1C)N1CCOCC1 | 21µM* | 14 | 8.2µM* | -2% | -4% | -2%
O=C1c2ccccc2NC(c2cnc3ccccc3n2)N1O (stereo unspecified) | -23% | -6 | -17% | ? | ? | 10µM*
Cc1ccc(S(=O)(=O)NCCc2csc3nc(-c4ccccc4C)nn23)cc1 | ? | / | -23% | / | / | /
COc1ccc(CNC(=O)Cn2c(=O)oc3cc(S(=O)(=O)N4CCC(C)CC4)ccc32)cc1 | 8.2µM* | / | 8.2µM* | / | / | /
C[C@@H]1NS(=O)(=O)[C@H]2C[C@@H]3C=C[C@]2(O3)[C@H]1OC(=O)c1ccc(C(C)(C)C)cc1 | 16µM* | 0 | 23µM* | 1% | / | /
CCN(CC)C(=O)CCCOc1ccc(Cl)cc1Cl | ? | -28 | ? | ? | 15% | 29%
O=C(N/N=C\c1c(O)ccc2ccccc12)c1cncc(Br)c1 | 0.82µM* | 204 | 1.6µM* | ? | 4.5µM* | 5µM*
Cc1ccc(N2C(=O)c3cccc4c([N+](=O)[O-])ccc(c34)C2=O)c2cccnc12 | 0.73µM* | 13 | 0.82µM* | -11% | -11% | 25%
Cc1cc(Nc2ccc(Cl)cc2)n2ncnc2n1 | 9% | -11 | -4% | 12% | 5% | -3%
CCc1cc(C(=O)NNC(=S)NCc2ccccc2)cs1 | ? | 1 | -6% | 18% | -16% | 14µM*
COc1ccc(-c2oc3c4c2C(=O)OCCOC4CCC3)cc1 (stereo unspecified) | ? | -3 | -14% | / | / | /
Cc1ccccc1Cc1c(C)nc2c(C(=O)N3CCN(Cc4ccc5c(c4)OCO5)CC3)cnn2c1C | 18µM* | ? | ? | / | / | /
CCCCn1c(C23CC4CC(CC(C4)C2)C3)n[nH]c1=S | ? | -18 | -30% | 0% | 3.2µM* | 2.8µM*
